LANA DNA inh = inhibitors of KSHV C-LANA binding to DNA, primary screen, biochemical, fluorescence polarization, FAM-LBS DNA, MBP-C-LANA, single point; Kaposi's sarcoma herpesvirus LANA C-terminal domain (residues 932-1162) DNA binding; AID 504423, 2011; inhibition, % at 9 µM; hit rate 0.078% among 340,000;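 active = highest replicate inhibition at or above 60% at 9 µM, even if other replicates fall short; inactive = all replicates below 60% inhibition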;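 also: 0% = neutral control wells and 100% = 4 µM acridine orange control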
RTF Ca sens inh = cardiac RTF calcium sensitivity inhibitors, primary screen, biochemical, IANBD-TnC fluorescence, EC70 calcium | Troponin I, cardiac muscle (Homo sapiens) + Troponin T, cardiac muscle (Homo sapiens) + … | AID 493244, 2011 | hit rate 0.12% among 340,000 | inhibition, % at 7.15 µM | IANBD-labeled cardiac RTF, Ca2+ fluorescence;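 active = inhibition above the mean inhibition of all tested compounds plus 3 SD, cut at about 17% in these data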;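 also: assay run at fixed EC70 calcium of 1.6 mM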
RTF Ca sens act = cardiac RTF calcium sensitivity activators, primary screen, biochemical, IANBD-TnC fluorescence, EC20 calcium; activation, % at 7.2 µM; Troponin I, cardiac muscle (Homo sapiens) + Troponin T, cardiac muscle (Homo sapiens) + …; hit rate 0.24% among 340,000; IANBD-labeled TnC RTF fluorescence at EC20 calcium; 0% EC20 calcium, 100% full calcium;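 active = activation above the mean over all tested compounds plus 3 SD, cut at about 30% in these data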;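 also: rise in fluorescence read as greater calcium sensitivity of cardiac thin filaments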
Keap1 Nrf2 FP = Keap1-Nrf2 protein-protein interaction inhibitors, primary screen, biochemical, fluorescence polarization, single point | Keap1 Kelch-Nrf2 peptide fluorescence polarization, 1536-well | inhibition, % at 9.4 µM | hit rate 0.15% among 340,000; in the data active = inhibition above about 12%;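 also: human Keap1 Kelch domain with fluorescein labeled Nrf2 9mer peptide probe; 0% = neutral control wells and 100% = peptide positive control; higher means more block of Keap1 binding to Nrf2 peptide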
Target sequence (Q14145 whole entry, looked up, the tested form may be a part): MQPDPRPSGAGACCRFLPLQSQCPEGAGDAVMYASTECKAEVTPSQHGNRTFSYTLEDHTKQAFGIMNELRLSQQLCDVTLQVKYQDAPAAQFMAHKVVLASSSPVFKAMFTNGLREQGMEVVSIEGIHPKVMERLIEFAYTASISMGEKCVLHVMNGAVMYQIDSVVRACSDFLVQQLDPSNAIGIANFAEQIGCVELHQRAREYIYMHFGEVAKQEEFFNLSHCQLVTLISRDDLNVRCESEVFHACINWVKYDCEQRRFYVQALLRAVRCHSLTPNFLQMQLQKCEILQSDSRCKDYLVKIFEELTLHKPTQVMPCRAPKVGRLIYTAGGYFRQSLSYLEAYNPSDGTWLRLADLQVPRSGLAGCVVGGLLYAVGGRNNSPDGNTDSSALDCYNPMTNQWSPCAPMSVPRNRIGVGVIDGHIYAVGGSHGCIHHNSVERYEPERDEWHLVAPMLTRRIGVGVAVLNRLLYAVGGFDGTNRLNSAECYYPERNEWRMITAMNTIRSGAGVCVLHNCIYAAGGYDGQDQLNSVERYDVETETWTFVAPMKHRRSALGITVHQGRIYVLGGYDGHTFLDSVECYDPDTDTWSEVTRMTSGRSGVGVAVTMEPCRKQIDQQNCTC
eLon inh = inhibitors of E. coli Lon protease, primary screen, biochemical, fluorescence polarization; P0A9M0; purified E. coli Lon protease; inhibition, % at 7.94 µM; hit rate 0.42% among 360,000; in the data active = inhibition above about 13%, passing the limit was not always enough;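 also: 0% = enzyme with probe and DMSO and 100% = no enzyme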
Starred values were filed as active, the others as inactive; i = inactive; · = not tested or not shown; + = active, no number. Only some compounds are listed: those with a hit (about 0.82% of all), similar ones and a draw of the others.

SMILES | LANA DNA inh | RTF Ca sens inh | RTF Ca sens act | Keap1 Nrf2 FP | eLon inh
NC(=O)c1c(NC(=O)C2COc3ccccc3O2)sc2c1CCN(Cc1ccccc1)C2 (stereo not given) | 23.4 | -76.8 | 38.0* | -2.0 | -306.2
CN(C)c1ccc(/C=C/c2ccc3ccccc3n2)cc1 | 0.4 | -50.3 | 42.4* | -6.4 | -132.5
Nc1c(/C=C2/C=CC(=O)C(O)=C2)c(=O)nc2sc(CC(=O)N3CCCC3)nn12 | 109.1* | -10.6 | 3.5 | -5.3 | -24.6
CCCOc1ccc(N)cc1N | 2.9 | -46.8 | 32.5* | 0.8 | -15.6
COc1cc(/C=C(\C#N)c2nc3ccccc3s2)ccc1OCC(=O)Nc1ccccc1 | 7.7 | -22.9 | 33.9* | 10.9 | -78.0
CC(C)OC(=O)CN1C(=O)S/C(=C/c2ccc(N3CCCCC3)o2)C1=O | -1.4 | -54.7 | 93.3* | -4.7 | -417.3
Cc1ccc(NC(=O)COCC(=O)Nc2ccc(C)cc2)cc1 | -0.8 | 3.3 | -2.6 | -0.6 | -7.3
Cn1c(=O)c2c(ncn2CC(=O)OCC(=O)Nc2ccc(Cl)cc2)n(C)c1=O | -2.7 | 3.0 | 2.0 | -1.4 | 3.9
CCOc1ccc(/C=C2\CCCc3c2nc2ccccc2c3C(=O)O)cc1OC | 147.7* | i | 767.5* | 113.7* | 178.4*
O=C(NCCc1cccc(F)c1)C1CCC(=O)N(CCCc2ccccc2)C1 (stereo not given) | 9.2 | -6.3 | -0.9 | 0.9 | -2.4
CN1CCN(C2=CC3=CC(=C(C#N)C#N)CCC3CC2)CC1 (stereo not given) | -70.6 | i | + | -465.2 | i
COc1cccc(/C=N/c2nc3ccccc3[nH]2)c1O | 2.6 | 4.0 | 186.7* | -1.2 | 0.0
O=C(NC1(O)C(=O)c2ccccc2C1=O)c1ccccc1 | 3.0 | 0.6 | 1.7 | -12.3 | -2.0
CCN(CCCNC(=O)C1c2ccccc2C(=O)N(CCOC)C1c1ccc(F)cc1)Cc1ccccc1 (stereo not given) | 83.2* | -8.6 | 0.8 | 3.1 | 8.4
CC(=O)Nc1c(O)nc(SCc2ccccc2C#N)[nH]c1=O | -1.2 | 5.8 | -5.5 | -9.0 | -3.8
CCSc1nnc(-c2sc3nnc(-c4ccccc4)c(-c4ccccc4)c3c2N)o1 | 4.6 | -31.2 | 82.8* | -5.3 | -69.8
CSc1nsc(SC)c1-c1ccc(Cl)cc1 | · | · | · | · | 10.7
Nc1ccn([C@@H]2O[C@H](CNCc3ccc(C#CCCO)cc3)[C@@H](O)[C@H]2O)c(=O)n1 | · | · | · | · | -12.2
CCn1c(=O)cc(OCC(=O)Nc2cccc(C)n2)c2ccccc21 | 0.0 | -15.1 | 9.9 | 6.9 | -8.0
COc1ccc(NC(C)=O)cc1NC(=O)CSc1nnc(-c2ccncc2)n1C | -1.1 | 2.1 | -0.3 | -6.0 | 7.6
N#Cc1nnn(-c2cc(Cl)cc(Cl)c2)c1N | 0.0 | 3.6 | -5.9 | 1.1 | 0.7
CC(C)C(NC(=O)c1ccccc1F)C(=O)NCc1ccccc1 (stereo not given) | -1.7 | 5.0 | -9.1 | 2.6 | -6.1
CCN(C(=O)c1ccc2c(=O)n3c(nc2c1)CCCCC3)c1ccc(F)cc1 | -1.6 | -2.9 | 6.1 | 0.6 | -2.0
O=C(c1ccco1)N1CCN(C2CN(C3CCCCC3)S(=O)(=O)C2)CC1 (stereo not given) | · | · | · | · | -6.4
N#Cc1cc(C(=O)c2ccccc2O)cn(-c2nccs2)c1=O | 25.4 | -77.6 | 62.4* | -22.4 | -248.6
SMILES | LANA DNA inh | RTF Ca sens inh | RTF Ca sens act | Keap1 Nrf2 FP | eLon inh
CCCOc1ccc(CNC(=O)c2ccc3nc(N4CCOCC4)sc3c2)cc1 | -0.4 | -0.6 | 4.5 | -3.1 | 5.2
CN(Cc1ccccc1)C(=O)c1ccc2nc([C@H]3C[C@H](O)[C@@H](CO)O3)[nH]c2c1 | · | · | · | · | -1.4
O=C1NC(=S)S/C1=C/c1ccc(N2CCOCC2)o1 | -13.5 | -4.8 | 34.3* | -16.1 | -2.7
OCC(O)/C=N/Nc1nc(N2CCCCC2)nc(N2CCCCC2)n1 (stereo not given) | -2.0 | -5.5 | -4.9 | 0.9 | 8.5
CCc1nc2c(OCCn3cccc3)cccn2c1N(C)C(=O)c1ccccc1F | · | · | · | · | -5.5
Cc1ccccc1Nc1nnc(-c2ccc(C(=O)NCCO)cc2)c2ccccc12 | -1.3 | -6.4 | -0.6 | -2.3 | 5.6
COc1ccc(/C=C/C(=O)Nc2ccccc2Cl)cc1S(=O)(=O)N1CCOCC1 | 0.9 | -0.6 | -3.6 | 2.1 | -10.5
CCOC1=C/C(=C/c2c(N)n3nc(CC(=O)N4CCCC4)sc3nc2=O)C=CC1=O | 52.0 | -2.9 | 2.5 | -10.9 | -55.3
O=C(CSc1nc2ccccc2n1CCc1ccccc1)N1CCOCC1 | -0.5 | -12.4 | 5.5 | -3.2 | 2.2
Cc1ccc2c(c1)c(/C=C/c1cc[n+](C)cc1)c(C)n2C | -68.0 | -286.0 | 241.1* | -238.9 | i
Nc1c(/C=C2/C=CC(=O)C(O)=C2)c(=O)nc2sc(CC(=O)N3CCCCC3)nn12 | 108.3* | 4.6 | -9.1 | -3.0 | -17.6
COc1cc(/C=N/N2C(=O)CSC2=S)ccc1O | -3.8 | -26.5 | -1.7 | -8.1 | -22.3
CCN1CCN(Cc2c(O)ccc3c2O/C(=C\C=C\c2ccccc2)C3=O)CC1 | 7.7 | -137.0 | 139.7* | -63.9 | -187.5
Cc1nc2c(-c3ccc(Cl)cc3)cnn2c(N)c1-c1ccc(F)cc1 | 0.6 | -6.2 | -11.0 | -1.8 | 5.1
Nc1c(/C=C2/C=CC(=O)C(O)=C2)c(=O)nc2sc(CC(=O)N3CCOCC3)nn12 | 109.8* | -4.3 | 2.3 | -3.5 | -19.0
CCCCn1c(N)c(N(CCOC)C(=O)COC(=O)COc2cc(C)c(Cl)cc2C(C)C)c(=O)[nH]c1=O | -1.0 | 2.1 | -7.7 | -1.0 | -10.5
Cc1ccccc1-n1c(=O)cc(N2CCc3ccccc32)[nH]c1=O | -1.5 | -2.1 | 0.6 | 0.8 | -1.2
CCOC(=O)CC1C(=O)NCCN1c1nc2ccc(C)cn2c(=O)c1/C=C1\SC(=S)N(CC(C)C)C1=O (stereo not given) | -3.7 | -231.3 | 182.1* | -141.2 | -248.5
CCN1CCN(C2=CC3=CC(=C(C#N)C#N)CCC3CC2)CC1 (stereo not given) | -61.2 | i | + | -393.8 | i
COc1ccccc1NS(=O)(=O)c1cccc(C(=O)N2CCN(C(=O)c3ccco3)CC2)c1 | -3.5 | -2.5 | 4.8 | 0.0 | -3.1
CCN(Cc1ccccc1)C(=O)c1ccc2c(=O)n3c(nc2c1)CCC3 | -0.4 | 13.3 | 2.9 | -2.1 | -5.4
O=C1S/C(=C\c2ccc(N3CCOCC3)o2)C(=O)N1Cc1ccc(F)cc1 | 0.8 | -40.2 | 50.4* | -59.5 | -169.3
CC1=C(C(=O)N2CCOCC2)CC(CC(=O)NC2CCCC2)C(=O)N1Cc1ccc(F)cc1 (stereo not given) | · | · | · | · | -4.1
COCCCNC(=O)CCC(=O)NNc1nc2ccccc2c2nc(C)nn12 | 1.0 | -11.9 | -0.1 | 2.3 | -1.0
COc1ccc(C2C(C(C)=O)=C(C)N=c3s/c(=C\c4cc(C)n(C)c4C)c(=O)n32)c(OC)c1 (stereo not given) | 2.0 | -120.5 | 110.0* | -17.2 | i

Screening results: PubChem, several laboratories
